According to PubChem BioAssay AID624202 (National Center for Advancing Translational Sciences (NCATS), 2012):
In all, about 380,000 compounds went through this assay and about 4,000 (1.1%) were called active. Inconclusive results (about 3%) are left out. Calls come from the whole dose curve; as a rule, active = well fitted activation curve with a large enough effect; inconclusive = small, poorly fitted or top-dose-only effect; inactive = no such curve, though single readings can be large or run the other way. The sample as a whole holds a higher share of actives than the screen did.

Assay: qHTS Assay to Identify Small Molecule Activators of BRCA1 Expression; note: nearly all actives have a fitted effect of over 80% in size
Details: MCF7-BRCA1-FFLuc reporter, luminescence, 48 h; series mostly up to 46.1 µM; activation: at the top concentration
Outline: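 Cells: MCF7-BRCA1-FFLuc, 2000/well. Exposure: 48 h, 37 °C, 5% CO2. Read: luminescence, 15 min post-substrate. Controls: genistein 10 microM (maximal activation), DMSO (neutral).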
Potency is the fitted concentration of half-maximal effect.

activation, inactive:
Cc1cc(C(=O)COc2ccc(Br)cc2F)c(C)n1C1CC1 45.1%, O=C(Cn1c(=O)n(Cc2cccs2)c(=O)c2cccnc21)Nc1ccc(F)cc1 -25.9%, Cc1ccc2c(c1)c1c(c(=O)n(-c3ccccc3)c(=O)n1CC(=O)c1ccc(Cl)cc1)n2C 3.56%, CC1(C)CC(=O)C=C(c2ccccc2CO)C1=O 14.4%, CC(C)(C)C(=O)Nc1cccc(-c2ccc[nH]2)n1 14.2%, COC(=O)C1=C(C(=O)OC)[C@@H]2N(Cc3ccccc3)c3ccccc3[C@@]23C[C@@H](C(=O)OC)N(S(=O)(=O)c2ccc(C(F)(F)F)cc2)C3=N1 -3.67%, CS(=O)(=O)N1CCc2cc(C(=O)Nc3ccccc3)ccc21 17.3%, COC(=O)c1c(NC(=O)CCCOc2ccccc2)sc2c1CCC(C)C2 (centres undefined) 13.8%, CC1=C(C(=O)OCC2CCCCC2)C(c2c(F)cccc2Cl)CC(=O)N1 (centres undefined) 11.3%, CCOc1ccc(OCC)c(NC(=O)c2c(C)nn(-c3ccccc3)c2-n2cccc2)c1 65.8%, Nc1ncnc2nnsc12 15.5%, CCOc1ccc(CCNC(=O)c2csc3c2CCCCC3)cc1 -1.32%, Cc1cc(C)cc(NC(=O)NC2CCCCCCC2)c1 32.7%, CCOC(=O)C1CCCN(CC(=O)Nc2cc(C)c3c(=O)oc4ccccc4c3n2)C1 (centres undefined) 2.55%, Cc1cc2c(cc1S(=O)(=O)CCC(=O)Nc1ccc(OC(F)(F)F)cc1)OCC(=O)N2 6.63%, Cc1cc(NC(=O)COC(=O)/C=C/c2ccc(C)o2)no1 -15.1%, CSc1ccc(CNC(=O)c2ccc(NC(=O)C3=CSCCO3)cc2)cc1 -7.67%, Fc1ccc(COc2cccc(-c3n[nH]c(=S)o3)c2)cc1 0.968%, COc1ccc(NC(=O)c2cnc(Nc3ccc(C)c(Cl)c3)c3ccccc23)cc1OC -4.92%, CCS(=O)(=O)N1CCc2cc(C(=O)N3CCN(c4ccccc4OC)CC3)ccc21 -1.91%, COc1ccc(C2=NN(C(=O)CSc3nc(=O)n4ccc(C)cc4n3)C(c3ccc(C)cc3)C2)cc1 (centres undefined) -15.3%, Cn1c(=O)c2c(nc(Oc3ccc(C#N)cc3)n2Cc2ccc(Cl)cc2Cl)n(C)c1=O 15%, O=C(Nc1ccc2c(c1)OCCO2)C1CCCC1 51.4%, CCc1nnc(NC(=O)[C@@H](NC(=O)c2cccc(C)c2)C(C)C)s1 -10.7%, O=C(COC(=O)c1ccccc1OCCOc1ccccc1)Nc1cccc(Br)c1 27.6%, C/C(=N\NC(=O)c1cccc([N+](=O)[O-])c1)c1cccnc1 -22.5%, Cc1ccc(C=O)cc1Cl 18.6%, CCc1ccc(CNCc2c(C(=O)O)n(Cc3ccc(F)cc3Cl)c3cc(OC)ccc23)cc1 -23.5%, Cc1ccc(C(=O)O/N=C(\N)c2ccccn2)cc1Cl -57.3%, ClC/C=C/C[n+]1ccccc1Cl 29.9%, COc1ccc(-n2c(=O)c3c(c4cc(OC)ccc4n3C)n(Cc3cccc(C)c3)c2=O)cc1 -15.1%, COC(=O)c1ccccc1NS(=O)(=O)c1ccc2c(c1)CCCN2C(C)=O 3.64%, N#CC(=C1SC=CS1)c1nc(-c2ccccc2)cs1 0.115%, Cc1cccc(OCCSc2nc3ccccc3n2CC(=O)N2CCCCC2)c1C -0.0666%, CC(C)CC(=O)NC(=S)Nc1ccc(F)cc1F 46.9%, CCCC(=O)N1CCN(c2nc3c(OC)ccc(C)c3s2)CC1 0%, CCC(CC)c1nnc(NC(=O)C2CCN(C(=O)c3ccco3)CC2)s1 -18.7%, Cn1c(=O)c2c(nc(NCCc3ccccc3)n2Cc2ccccc2Br)n(C)c1=O 11.3%, O=C(COc1ccccc1)OCc1cc(=O)n2nc(-c3cccs3)sc2n1 0%, COc1ccc(Nc2nc(NCc3ccco3)nc(N/N=C/c3ccccc3Cl)n2)cc1 65.1%, S=c1[nH]nc(Nc2ccccc2)s1 29.3%, COc1ccccc1CNC(=O)CCCCn1c(=O)c2ccccc2n(CC(=O)Nc2cc(Cl)ccc2C)c1=O -20.3%, Cn1c(=O)nc2n(-c3ccc(Br)cc3)c3cccc(Cl)c3cc-2c1=O -11.7%, CCOC(=O)c1c(C)[nH]c(C)c1S(=O)(=O)N1CCCC(C(=O)NCc2ccccc2Cl)C1 (centres undefined) -3.4%, OC(c1ccccc1)(c1ccccc1)C1CCN(CCCOc2ccccc2)CC1 -6.13%, O=C(CSc1nc2ccccc2c(=O)n1-c1ccccc1F)N1CCOCC1 -6.09%, COc1ccc(N2C(=O)CSC23C(=O)N(Cc2cccc(F)c2)c2ccccc23)cc1Cl (centres undefined) -50.1%, CN(C(=O)C1CCOC1)c1nnc(-c2cccnc2)s1 (centres undefined) -2.74%, Cc1ccc(Cc2c(-c3ccco3)nc3ccc(Cl)cn23)cc1 -32%, COc1ccc(Cl)cc1NC(=O)CSc1nc(-c2cccs2)cc(C(F)(F)F)n1 -14.4%, O=C1COc2ccc(-c3csc(-c4ccc(Cl)cc4)n3)cc2N1 -0.092%, CCOC(=O)Cn1c(=O)n(-c2ccccc2OC)c2nc(-c3cccc(F)c3)nc(C(N)=O)c21 -41.4%, Cc1cc(N2CCN(c3cccc(C(F)(F)F)c3)CC2)n2nc(-c3ccccc3)nc2n1 -34.4%, COc1ccc(-c2noc(CSc3nc(C)cc(=O)[nH]3)n2)cc1OC 6.36%, COc1ccccc1CNS(=O)(=O)c1cc(Br)cc2c1N(C(C)=O)C(C)C2 (centres undefined) -12.5%, Cc1csc(NCC(=O)c2c[nH]c3ccccc23)n1 14%

Potency, active:
O=C(Cn1ncc(N2CCCC2)c(Br)c1=O)c1ccc(Cl)cc1 1.41 µM, O=C(Nc1ccccc1C(F)(F)F)c1cc(-c2ccc(O)cc2)on1 11.2 µM, CSc1ccc(/C=C/C(=O)NC23CC4CC(CC(C4)C2)C3)cc1 11.2 µM, Cc1cccc(NC(=O)Cc2ccc(Br)cc2)n1 8.91 µM, CCCCCCOC(=O)NCC(O)c1ccccc1 (centres undefined) 2.82 µM, O=C(Nc1ccccc1)c1ccc2c(c1)OCCCO2 12.6 µM, Cn1c(CCN2CCCCCC2)nc2cc(NC(=O)Nc3ccccc3)ccc21 7.94 µM, CN1C(=O)/C(=C/C=C2\SCCN2C)OC1=S 5.62 µM, COc1ccccc1Nc1ncc(C(C)=O)c(C)n1 10 µM, CCC(CC)c1nnc(NC(=O)C2=COCCO2)s1 10 µM, O=C(Nc1ccc2nccnc2c1)c1ccco1 10 µM, CCS(=O)(=O)n1nc(-c2ccccc2)nc1SCc1ccccc1 3.98 µM, CC(C)CNC(=S)NC(=O)c1ccc(Cl)cc1 10 µM
